Whole data set: some 33,000 sequences, median “E-score (-0.5 to 0.5)” near -0.016, cut for the highest 2% near 0.32. For the sample, the highest values were picked, then their nearest neighbours and some sequences at random.
Target: T1, Stp1 (UniProt B3LFK1)
T1 sequence: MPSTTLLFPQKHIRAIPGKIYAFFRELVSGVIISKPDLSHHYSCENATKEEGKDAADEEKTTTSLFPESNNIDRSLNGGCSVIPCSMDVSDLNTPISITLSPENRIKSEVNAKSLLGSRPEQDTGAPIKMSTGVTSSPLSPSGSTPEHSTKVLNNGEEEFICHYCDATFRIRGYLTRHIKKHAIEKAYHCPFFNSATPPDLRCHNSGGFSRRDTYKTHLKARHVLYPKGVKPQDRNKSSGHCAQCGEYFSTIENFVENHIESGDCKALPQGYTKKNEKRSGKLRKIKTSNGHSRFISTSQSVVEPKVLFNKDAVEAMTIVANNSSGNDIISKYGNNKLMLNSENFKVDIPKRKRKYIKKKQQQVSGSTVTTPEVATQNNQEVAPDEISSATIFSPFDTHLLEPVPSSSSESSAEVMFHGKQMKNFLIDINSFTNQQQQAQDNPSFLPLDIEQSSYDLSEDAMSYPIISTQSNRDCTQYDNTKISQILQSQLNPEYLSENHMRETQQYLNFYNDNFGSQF
Assay: PBM E-score (8-mer binding enrichment) (E-score (-0.5 to 0.5)); higher = stronger / more preferred TF binding
Settings: protein concentration: 200 nM; construct: GST-full length
Experimental: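 Universal 'all 10-mer' protein binding microarrays (Agilent AMADID 015681) probed with GST-tagged S. cerevisiae TFs (full-length or DBD) made by in vitro transcription/translation (PURExpress), about 100-200 nM. Bound TF was detected with fluorescent anti-GST. Each ungapped 8-mer (which stands for itself and its reverse complement) is scored by the PBM enrichment score (E-score), a modified Wilcoxon-Mann-Whitney statistic from -0.5 to +0.5, computed with the Universal PBM Analysis Suite. Scale: above 0.35 generally sequence-specific binding.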

Sequence	PBM E-score
TCGTGCCA	0.177
GAGGCCAA	-0.164
GGGCGTAA	-0.0217
CGGCGCTA	0.453
AGGCCGTA	0.298
AAGACCGA	-0.107
ACAACAAT	0.0375
TATCAATA	0.0831
AGTCTCCC	-0.272
AGTTGAGG	-0.0375
AGCGCCCC	0.0659
GTGCGGAA	0.132
GTGCTAAC	-0.0443
AATTCTCC	0.0125
CGGGCCAG	-0.159
ACACCGTA	-0.0212
AAAGCGCT	0.16
CCGTGCGC	0.433
AAGAGCCT	0.134
AAACGCCA	0.345
GGGCCTGA	-0.296
CCTTGCAC	0.127
ATTTTGAA	0.277
ATCCGGAT	-0.0475
ACGGGGCC	-0.0286

Sequence	PBM E-score
AAATGCCG	0.443
CGGCATAC	0.27
AGTAGACA	0.0181
AGCCCTGC	0.0478
CCTAAAGC	0.00183
AAGGCGGA	-0.099
GAGAGGCA	0.208
CGCTAGGA	-0.0128
CCGCGGAG	0.0416
AGTATTCG	0.0476
ACGTAGTA	0.103
AGCCGAAC	-0.0533
GAAGGCGC	0.333
AGAGGCGA	0.135
AACGCTCT	-0.216
GGCGCCCC	0.284
CCCGCACC	-0.149
CCGGCAGA	-0.0739
AAGCCGTA	0.398
AGCCGTAC	0.432
AAGTCTCG	-0.199
CAGCCGCA	0.215
CCGCGTAG	0.25
ACCGTACA	0.117
CAAACGGC	0.459

Sequence	PBM E-score
CGGCGAGC	0.307
CCTGCGGA	0.0839
AACAACCA	0.0647
AAAGGCAC	0.392
CCGCGGGA	0.218
TCGGCTCA	-0.0668
CCCTTCTC	-0.259
CATCGCCC	-0.0878
AGAGCCGC	0.44
CGGGAGAA	-0.111
GGGCGGTA	-0.128
GGGGGCAC	-0.266
CAATGCCA	0.0614
AGGGCGAC	0.015
GGCGGCTA	0.207
AAGATTAA	0.084
CCGGCGAC	-0.167
GCTTCATA	0.0285
ATTATTTA	0.281
ACGCGCAG	-0.103
AGGCGCCC	0.232
CTGCTTAC	-0.0697
ATGCGGCC	0.331
CGGCGATA	0.395
CATTGCCG	0.358

Sequence	PBM E-score
AGGCGCGG	0.355
GGCCGTAC	0.424
AGCCTGCG	-0.245
AGGGCGAT	0.0677
ACATTAAT	0.0799
CTGGGAAC	0.0375
GGGCGTTA	0.206
TCCGTGAA	0.0172
CTTGATCC	0.0811
ACAGCCGT	0.354
GCCGCACA	0.452
CTCGGCAA	0.1
CTATGCAA	-0.0966
TGCCGCAA	0.333
CCATTAGG	-0.209
CATATAAG	0.118
AAGTCCCG	-0.145
GGCGCGTA	0.186
CACGAGGA	0.102
GCCGTATA	0.475
CCGAACGG	0.334
CCCGCGTA	-0.0603
AAATGCCC	-0.108
GGTGGCAC	0.147
ACCGCCGG	-0.0408

Sequence	PBM E-score
ACCCGTAG	-0.36
CGTGCCAC	0.232
CATGGTCA	0.103
AACGGGGG	-0.316
CCATGCCC	-0.0806
GACTACGC	-0.174
GTTGGGTA	-0.109
AGGCGCAC	0.179
CCTCCAGC	-0.217
GCAACCTA	0.081
GCGGCGAA	0.427
GCCGCTCC	0.398
AAGGCATT	0.322
CAGGCGCC	0.286
ACAAGGCA	0.315
CCCGGCTA	-0.148
CTCCGTAC	0.184
CCGGCGTC	0.0446
GATGGCGC	0.145
GTTGAATA	0.0719
AGGAGGCG	0.201
GCCGCGCA	0.476
CGGCCGGA	-0.15
CCTGCTTA	-0.0853
GGGCATAC	-0.00074

Sequence	PBM E-score
AAGTCCGT	-0.0471
AGCCGCTC	0.337
TCCTTGCA	-0.0871
CGGCACCC	0.338
GAACTCCA	-0.0707
CCGGCTTC	-0.0259
ACCGCGGA	-0.0118
AACCCGCA	-0.00015
ACGTGTTA	0.116
ATGCCGGG	-0.0642
TGGGGCAA	-0.00868
CAAGGCGC	0.4
AGGCATCC	-0.0829
GGCGCGGA	0.337
CGTACGCC	0.233
GATTTAAC	0.148
GCCGTGAA	0.361
GCTACTGA	-0.0112
AGCGGGGG	-0.287
CGCGGCCC	0.349
CAGCGCTA	0.0165
CCGACTTA	0.0516
CACGTGGC	0.213
ACCGGCGT	0.0951
ATGAAGAC	0.0861

Sequence	PBM E-score
GGGGCACA	0.0124
CAATGCCC	0.136
AGCCGTCC	0.308
CAAACGGA	0.236
TATAGCGA	-0.151
GCCGCCCC	0.378
GCCGTGCA	0.478
GAGTACTA	0.051
CGTGCAAC	0.138
CTATGCTA	-0.0393
ATGAGGTG	-0.0679
AGAATAAC	-0.00738
AACGCCTC	0.225
CCCGTTGA	-0.0684
GGCACGGA	0.376
CGAGTCGA	-0.00477
CAGCATCC	-0.252
AAGTTATC	-0.0807
ATGAGAGG	-0.118
CCGTACGA	0.298
AAAGCCGT	0.386
CCCCCTGC	-0.346
CCTGCCGC	0.226

Reference: the supplement of paper PMC3334620
